# Compounds without any hit were thinned out: in the full panel of roughly 83,000, 20% have a hit.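 Results are percent growth after 48 hours of single-concentration exposure. 100 means growth as in untreated cells, lower positive values show inhibition; negative values down to -100 show cell death.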 A number with no mark means an inactive call. Active and inactive are the calls of the source.
# Tested on: OVCAR-3 ovarian
# Assay: NCI-60 one-dose screen, 48 h (100 = growth as untreated, 0 = no growth, -100 = all killed)
# Settings: 10 µM unless noted
# Experimental: Growth inhibition of the OVCAR-3 human tumor cell line is measured as a screen for anti-cancer activity. Cells are grown in 96 well plates and exposed to the test compound for 48 hours. Compounds are tested at a single concentration, which is 10^-5 M for most compounds. The reported endpoint is percent growth (GI% or GIPRCNT), where numbers from 0 - 100% represent growth inhibition, and numbers from -100% - 0 represent cell death. For example, a value of 40 represents 60% growth inhibition. A value of 0 means no net growth occurred over the course of the experiment. A value of -40 indicates 40% of cells at the beginning of the experiment died by the end of the experiment. A value of -100 means all cells are dead at the end of the experiment.
# NCI-60 Human Tumor Cell Lines Screen was performed using the standard one-dose NCI protocol, which is described in more detail at https://dtp.cancer.gov/discovery_development/nci-60/default.htm.
# Compounds with GIPRCNT values below 10 were considered active. Activity score was based on GIPRCNT using the following formula: […]
# Score is 0 for GIPRCNT values of 100 or above, 50 for GIPRCNT values of 0, and 100 for GIPRCNT values of -100.
row,Compound,growth
1,Cn1cc(-c2noc(-c3cn(C)c4ncccc34)n2)c2cc(Cl)ccc21,109%
2,CC(C)=CC/C=C(/C)[C@H]1CC[C@]2(C)[C@@H]1CC[C@@H]1[C@@]3(C)CCCNC(C)(C)[C@@H]3CC[C@]12C,-47.8% [100 µM] (active)
3,C#CC(OC(=O)N(C)C)(c1ccccc1)c1ccc(F)cc1 (stereo not given),133%
4,CCOC(=O)n1cc(C2=C(c3ccc(OC)c(OC)c3)COC2=O)c2ccccc21,-42.6% (active)
5,O=c1cc(-c2ccccc2)oc2c(O)c(O)ccc12,5.27% (active)
6,CCOc1ccc(S(=O)(=O)Nc2ccc3c(c2)N(S(=O)(=O)CC)CCC3)cc1,54.3%
7,COc1ccc(OC)c(NC=O)c1,117%
8,Oc1c(CNCCNCc2cc(Cl)cc(Cc3ccccc3)c2O)cc(Cl)cc1Cc1ccccc1,29.5%
9,CCOC(=O)C(C(C)=O)c1nc2sc3cc(Cl)c(Cl)cc3n2c(=O)c1C#N (stereo not given),112%
10,CC1(C)[C@@H](NOCCCN)CC[C@]2(C)[C@H]3C(=O)C=C4[C@@H]5C[C@](C)(C(=O)O)CC[C@]5(C)CC[C@@]4(C)[C@]3(C)CC[C@@H]12,-50.1% [100 µM] (active)
11,COc1ccc(/C=C(/C2=NCCN2)n2ccc3ccccc32)cc1,97.9%
12,COc1ccc(-c2cc(-c3ccc(OC)c(OC)c3)nc(SCCCCCC(=O)NO)n2)cc1,64.8%
13,CCCCCCCCN(CCCCCCCC)CC(O)c1ccc(Cl)c(C)c1Cl (stereo not given),88.9%
14,CCn1cc(-c2[nH]c(=S)ncc2-c2ccc(Cl)cc2)c(-c2ccc(Br)cc2)n1,97.4%
15,CCN1CCN(CC(=O)Nc2nc3ccc(NCc4ccc(Cl)cc4)cc3s2)CC1,62.1%
16,CC(C)=CC/C=C(/C)[C@H]1CC[C@]2(C)[C@@H]1CC[C@@H]1[C@@]3(C)CCC(=O)NC(C)(C)[C@@H]3CC[C@]12C,-63.9% [100 µM] (active)
17,COc1ccc2c(c1)C(C)Cc1c(Cl)ncnc1N2C (stereo not given),2.22% (active)
18,CC(C)(C)c1cc(C(=O)N2CCC(C(=O)NCCN)CC2)cc(C(C)(C)C)c1,104%
19,Cc1cnc([C@]23CC[C@@H](C)[C@H](C)[C@H]2C2=CC[C@@H]4[C@@]5(C)Cc6c([nH]c7ccccc67)C(C)(C)[C@@H]5CC[C@@]4(C)[C@]2(C)CC3)o1,83.8% [100 µM]
20,C#C[C@]1(O)CC[C@H]2[C@@H]3CC=C4c5nc(Nc6ncccn6)sc5CC[C@]4(C)[C@H]3CC[C@@]21C,65.3%

row,Compound,growth
1,N#Cc1ccc(-c2ccc(COc3ccc(CC4SC(=O)NC4=O)cc3)cc2)cc1 (stereo not given),64.7%
2,O=c1[nH]c(CN2CCN(c3cccc(Cl)c3)CC2)nc2cc(Cl)ccc12,100%
3,C#C[C@]1(O)CC[C@H]2[C@@H]3CC=C4c5nc(Nc6ccccc6[N+](=O)[O-])sc5CC[C@]4(C)[C@H]3CC[C@@]21C,65.8%
4,CC1(C)CC[C@]2(C(N)=O)CC[C@]3(C)C(=CC[C@@H]4[C@@]5(C)C/C(=C/c6cccnc6)C(=O)C(C)(C)[C@@H]5CC[C@]43C)[C@@H]2C1,-64.2% [100 µM] (active)
5,CN(C)C(=S)Sc1ccc([N+](=O)[O-])cc1[N+](=O)[O-],1.07% (active)
6,CC(C)=CC/C=C(/C)[C@H]1CC[C@]2(C)[C@@H]1CC[C@@H]1[C@@]3(C)CC/C(=N/O)C(C)(C)[C@@H]3CC[C@]12C,52.4% [100 µM]
7,NS(=O)(=O)c1ccc(CCN2C(=O)/C(=C\c3ccccc3)C=C2c2ccc(Cl)cc2)cc1,96.9%
8,O=C1Nc2ccccc2/C1=C/C(=O)c1ccc(N2CCOCC2)cc1,60.9%
9,Clc1ccc(/C=N/Nc2nc3ccccc3s2)c(Cl)c1,87.3%
10,Cc1cc[n+](CCCCCCCCCC[n+]2ccc(C)cc2)cc1,99.4%
11,COc1cc(C)cc2oc3oc(=O)c(C(=O)c4cc5cc(Br)ccc5o4)cc3c(=O)c12,107%
12,Nc1nc(Nc2ccccc2)c2ncn(Cc3cc4c(cc3Br)OCO4)c2n1,2.58% (active)
13,CCN(CC)c1ccc2cc(C(Nc3ccc(Cl)cc3)c3nnnn3C(C)(C)C)c(=O)oc2c1 (stereo not given),94.4%
14,COc1ccc2[nH]c(C(=O)N3CCN(C(=O)OCc4ccc5c(Br)cc(Br)c(O)c5n4)CC3)cc2c1,-93.9% (active)
15,C=C(C)[C@@H]1CC[C@]2(C)[C@H](CC=C3[C@@H]4[C@@H](C)[C@H](C)CC[C@]4(C(N)=O)CC[C@]32C)[C@@]1(C)CCC#N,-53.6% [100 µM] (active)
16,COc1ccc(C(C(=O)O)c2ccc(OC)cc2)cc1,101%
17,Clc1ccccc1/C=N\Nc1ccccn1,94.1%
18,O=C(CCCCCCSc1nc(-c2ccc(Cl)cc2)cc(-c2ccc(Cl)cc2)n1)NO,22.9%
19,CC(C)(C)c1cc(C(=O)Nc2ccc(C(=O)NCCN)cc2)cc(C(C)(C)C)c1,54.6%
20,O=C1CN(Cc2ccc(C(=O)NO)cc2)C(=O)[C@@H](Cc2ccccc2)N1,109%

# Reference: PubChem BioAssay (NCI)
